These results are taken from the supplement of paper PMC8007513.

Structures are written as SMILES. Counter-ions that a name gives are not always drawn. ± gives the standard error. The whole screen tested about 1,300 compounds, of which about 130 (10%) showed an effect of 50% or more. This is one part of a sample in which strong results are shown more often than they occur.

This test concerns Trichoderma virens ATCC 9645. The test can be described thus: growth yield (OD600) with compound + IPBC relative to untreated control; higher = less growth inhibition. As to conditions: compound concentration: 100 uM, IPBC concentration: 200 ng/ml. The method, boiled down: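 Library compounds (100 μM final), with or without a co-applied biocide (200 ng ml^−1), were added to 100 μl aliquots of Trichoderma virens ATCC 9645 spores at 15,000 spores ml^−1 in potato dextrose broth. Cultures were grown at 30 °C in 96-well plates, and OD600 was measured at 40 h and 72 h. Each growth value is a mean of duplicate screens, expressed relative to the control with neither agent.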

Consider `Nc1nc(/C(=C/CC(=O)O)C(=O)N[C@@H]2C(=O)N3C(C(=O)O)=CCS[C@H]23)cs1` [Ceftibuten] + CCCCNC(=O)OCC#CI [3-iodo-2-propynyl butylcarbamate (IPBC)], for which the growth yield (40 h) was determined as 92.4 ± 4.8% and the growth yield (72 h) is 94 ± 3.1%.

For the compound `CCCNC(=O)NS(=O)(=O)c1ccc(Cl)cc1` [Chlorpropamide] + CCCCNC(=O)OCC#CI [3-iodo-2-propynyl butylcarbamate (IPBC)], the growth yield is, setting by setting: (40 h) 93.7 ± 4.1%; (72 h) 102 ± 2.2%.

As to `CCN(CC)C(=S)SSC(=S)N(CC)CC` [Disulfiram] + CCCCNC(=O)OCC#CI [3-iodo-2-propynyl butylcarbamate (IPBC)], the growth yield reads like this: (40 h) 33.7 ± 3.8%; (72 h) 92.4 ± 1.6%.

Take `C=CCC1(CC(C)C)C(=O)NC(=O)NC1=O` [Butalbital] + CCCCNC(=O)OCC#CI [3-iodo-2-propynyl butylcarbamate (IPBC)]: the growth yield (40 h) came out at 85.6 ± 1.4% and the growth yield (72 h) turned out to be 93.2 ± 0.94%.

In the case of `COc1ccc([C@@H]2Sc3ccccc3N(CCN(C)C)C(=O)[C@@H]2OC(C)=O)cc1` [Diltiazem hydrochloride] + CCCCNC(=O)OCC#CI [3-iodo-2-propynyl butylcarbamate (IPBC)], the growth yield (40 h) amounted to 80.85 ± 0.48% and the growth yield (72 h) turned out to be 88.4 ± 2.2%.

With `CC(C)C[C@H](CN)CC(=O)O` [Pregabalin] + CCCCNC(=O)OCC#CI [3-iodo-2-propynyl butylcarbamate (IPBC)], the growth yield is 85.3 ± 0.79% (40 h) and 89.14 ± 0.21% (72 h).

Regarding `CN(C)c1cc(NC(=O)CNC(C)(C)C)c(O)c2c1C[C@H]1C[C@H]3[C@H](N(C)C)C(O)=C(C(N)=O)C(=O)[C@@]3(O)C(O)=C1C2=O` [Tigecycline] + CCCCNC(=O)OCC#CI [3-iodo-2-propynyl butylcarbamate (IPBC)], the growth yield reads like this: (40 h) 80.7 ± 3.5%; (72 h) 79 ± 2%.

Regarding `CC(C)NC(=N)NC(=N)Nc1ccc(Cl)cc1` [Proguanil hydrochloride] + CCCCNC(=O)OCC#CI [3-iodo-2-propynyl butylcarbamate (IPBC)], the growth yield runs as follows: (40 h) 92.8 ± 2.2%; (72 h) 104 ± 1.8%.

`N=C(N)NC(=N)NCCc1ccccc1` [Phenformin hydrochloride] + CCCCNC(=O)OCC#CI [3-iodo-2-propynyl butylcarbamate (IPBC)]: the growth yield (40 h) was determined as 86.25 ± 0.48% and the growth yield (72 h) was 92 ± 2.4%.

For the compound `N=C(NCCCCCCNC(=N)NC(=N)Nc1ccc(Cl)cc1)NC(=N)Nc1ccc(Cl)cc1` [Chlorhexidine] + CCCCNC(=O)OCC#CI [3-iodo-2-propynyl butylcarbamate (IPBC)], the growth yield was 4.61 ± 0.16% (40 h) and 3.67 ± 0.32% (72 h).

As to `CCN(CC)C(=O)N1CCN(C)CC1` [Diethylcarbamazine citrate] + CCCCNC(=O)OCC#CI [3-iodo-2-propynyl butylcarbamate (IPBC)], the growth yield was 83.4 ± 2.4% (40 h) and 94.1 ± 1.4% (72 h).

For `CN(CCOc1ccc(CC2SC(=O)NC2=O)cc1)c1ccccn1` (configuration not stated) [Rosiglitazone Hydrochloride] + CCCCNC(=O)OCC#CI [3-iodo-2-propynyl butylcarbamate (IPBC)], the growth yield (40 h) turned out to be 76.4 ± 7.5% and the growth yield (72 h) came to 82.6 ± 6.1%.

Turning to `CCCOc1ccccc1-c1nc2[nH]nnc2c(=O)[nH]1` [Zaprinast] + CCCCNC(=O)OCC#CI [3-iodo-2-propynyl butylcarbamate (IPBC)], the growth yield is 87.2 ± 0.79% (40 h) and 98.7 ± 1.1% (72 h).

Take `N[C@@H]1CCCCN(c2c(F)cc3c(=O)c(C(=O)O)cn(C4CC4)c3c2Cl)C1` [Besifloxacin hydrochloride] + CCCCNC(=O)OCC#CI [3-iodo-2-propynyl butylcarbamate (IPBC)]: the growth yield is 88.5 ± 2.7% (40 h) and 88.1 ± 2.7% (72 h).

Take `CC/C(=C(\c1ccccc1)c1ccc(OCCN(C)C)cc1)c1ccccc1` [Tamoxifen citrate] + CCCCNC(=O)OCC#CI [3-iodo-2-propynyl butylcarbamate (IPBC)]: the growth yield turned out to be 3.34 ± 0.48% (40 h) and 3.36 ± 0.63% (72 h).

Take `CCN(CC)CCOC(=O)C(c1ccccc1)c1ccccc1` [Adiphenine hydrochloride] + CCCCNC(=O)OCC#CI [3-iodo-2-propynyl butylcarbamate (IPBC)]: the growth yield (40 h) is 87.2 ± 1.4% and the growth yield (72 h) amounted to 92.8 ± 1.4%.

For `CN(C)CCOC(=O)COc1ccc(Cl)cc1` [Meclofenoxate hydrochloride] + CCCCNC(=O)OCC#CI [3-iodo-2-propynyl butylcarbamate (IPBC)], the growth yield runs as follows: (40 h) 93.2 ± 3.3%; (72 h) 96.7 ± 2.1%.

Consider `COc1cc(C(=O)NCc2ccc(OCCN(C)C)cc2)cc(OC)c1OC` [Trimethobenzamide hydrochloride] + CCCCNC(=O)OCC#CI [3-iodo-2-propynyl butylcarbamate (IPBC)], for which the growth yield came to 90.2 ± 1.3% (40 h) and 91.3 ± 2.8% (72 h).

Regarding `COc1ccc(C(=O)NCc2ccc(OCCN(C)C)cc2)cc1OC` [Itopride] + CCCCNC(=O)OCC#CI [3-iodo-2-propynyl butylcarbamate (IPBC)], the growth yield was 107 ± 1.1% (40 h) and 102% (72 h).

Turning to `CN(C)CCOc1ccc(/C(=C(/CCCl)c2ccccc2)c2ccccc2)cc1` [Toremifene] + CCCCNC(=O)OCC#CI [3-iodo-2-propynyl butylcarbamate (IPBC)], the growth yield by setting is: (40 h) 3.49 ± 0.95%; (72 h) 3.15 ± 0.42%.

Turning to `CCN(CC)CCOc1ccc(C(=C(Cl)c2ccccc2)c2ccccc2)cc1` [Clomiphene citrate (Z,E)] + CCCCNC(=O)OCC#CI [3-iodo-2-propynyl butylcarbamate (IPBC)], the growth yield (40 h) stood at 3.02 ± 0.16% and the growth yield (72 h) turned out to be 2.94%.

Regarding `CN(C)CCOC(c1ccccc1)c1ccccc1` [Diphenhydramine hydrochloride] + CCCCNC(=O)OCC#CI [3-iodo-2-propynyl butylcarbamate (IPBC)], the growth yield reads like this: (40 h) 87.2 ± 2.1%; (72 h) 94 ± 2.1%.

As to `COc1ccc(C(Cl)=C(c2ccc(OC)cc2)c2ccc(OC)cc2)cc1` [Chlorotrianisene] + CCCCNC(=O)OCC#CI [3-iodo-2-propynyl butylcarbamate (IPBC)], the growth yield runs as follows: (40 h) 103 ± 17%; (72 h) 101 ± 11%.

With `CCN(CC)CCNC(=O)c1cc(Br)c(N)cc1OC` [Bromopride] + CCCCNC(=O)OCC#CI [3-iodo-2-propynyl butylcarbamate (IPBC)], the growth yield was found to be 92.6 ± 14% (40 h) and 93.8 ± 7.5% (72 h).

For the compound `CCCOc1cc(N)ccc1C(=O)OCCN(CC)CC` [Propoxycaine hydrochloride] + CCCCNC(=O)OCC#CI [3-iodo-2-propynyl butylcarbamate (IPBC)], the growth yield by setting is: (40 h) 86.7%; (72 h) 88.73 ± 0.42%.

On to `CCC1(C)CC(=O)NC1=O` (configuration not stated) [Ethosuximide] + CCCCNC(=O)OCC#CI [3-iodo-2-propynyl butylcarbamate (IPBC)], for which the growth yield runs as follows: (40 h) 94.8 ± 2.1%; (72 h) 97.85 ± 0.94%.

Consider `CN1CCN(C2=Nc3ccccc3Oc3ccc(Cl)cc32)CC1` [Loxapine succinate] + CCCCNC(=O)OCC#CI [3-iodo-2-propynyl butylcarbamate (IPBC)], for which the growth yield came out at 71.8 ± 2.2% (40 h) and 91.87 ± 0.84% (72 h).

Take `CC(=O)N(CC(C)C(=O)O)c1c(I)cc(I)c(N)c1I` (configuration not stated) [Iocetamic acid] + CCCCNC(=O)OCC#CI [3-iodo-2-propynyl butylcarbamate (IPBC)]: the growth yield worked out at 107 ± 18% (40 h) and 102 ± 11% (72 h).

With `C#C[C@]1(O)CC[C@H]2[C@@H]3[C@H](C)CC4=C(CCC(=O)C4)[C@H]3CC[C@@]21C` [Tibolone] + CCCCNC(=O)OCC#CI [3-iodo-2-propynyl butylcarbamate (IPBC)], the growth yield was found to be 80.1 ± 2.9% (40 h) and 90.09 ± 0.1% (72 h).

With `Cc1ccc(-c2cc(C(F)(F)F)nn2-c2ccc(S(N)(=O)=O)cc2)cc1` [Celecoxib] + CCCCNC(=O)OCC#CI [3-iodo-2-propynyl butylcarbamate (IPBC)], the growth yield by setting is: (40 h) 57.8 ± 0.64%; (72 h) 78.76 ± 0.73%.

With `C[C@]12CC[C@@H]3c4ccc(OC(=O)N(CCCl)CCCl)cc4CC[C@H]3[C@@H]1CC[C@@H]2O` [Estramustine] + CCCCNC(=O)OCC#CI [3-iodo-2-propynyl butylcarbamate (IPBC)], the growth yield stood at 97.8 ± 4.5% (40 h) and 98.1 ± 4.7% (72 h).

With `CC(C)NNC(=O)c1ccncc1` [Iproniazide phosphate] + CCCCNC(=O)OCC#CI [3-iodo-2-propynyl butylcarbamate (IPBC)], the growth yield (40 h) worked out at 89.3 ± 0.95% and the growth yield (72 h) is 99 ± 0.84%.

For `Oc1ccc(OCc2ccccc2)cc1` [Monobenzone] + CCCCNC(=O)OCC#CI [3-iodo-2-propynyl butylcarbamate (IPBC)], the growth yield by setting is: (40 h) 50.7 ± 6.5%; (72 h) 63 ± 4.3%.

`CCCCOC(=O)c1ccc(N)cc1` [Butamben] + CCCCNC(=O)OCC#CI [3-iodo-2-propynyl butylcarbamate (IPBC)]: the growth yield (40 h) came to 53.53 ± 0.16% and the growth yield (72 h) amounted to 70.7 ± 3.4%.

As for `CCCCN(CCCC)CCCOC(=O)c1ccc(N)cc1` [Butacaine] + CCCCNC(=O)OCC#CI [3-iodo-2-propynyl butylcarbamate (IPBC)], the growth yield was determined as 106 ± 9.2% (40 h) and 105 ± 8.7% (72 h).

In the case of `CCCCOC(=O)c1ccc(O)cc1` [Butylparaben] + CCCCNC(=O)OCC#CI [3-iodo-2-propynyl butylcarbamate (IPBC)], the growth yield by setting is: (40 h) 27.5 ± 1.8%; (72 h) 46.9 ± 3.2%.

In the case of `NNc1nncc2ccccc12` [Hydralazine hydrochloride] + CCCCNC(=O)OCC#CI [3-iodo-2-propynyl butylcarbamate (IPBC)], the growth yield (40 h) is 120 ± 6.8% and the growth yield (72 h) worked out at 125 ± 11%.

Regarding `Cc1cc(C2CCCCC2)n(O)c(=O)c1` [Ciclopirox ethanolamine] + CCCCNC(=O)OCC#CI [3-iodo-2-propynyl butylcarbamate (IPBC)], the growth yield is, setting by setting: (40 h) 3.49 ± 0.32%; (72 h) 2.83 ± 0.32%.

For the compound `CCOC(=O)[C@H](CCc1ccccc1)N[C@@H](C)C(=O)N1[C@H](C(=O)O)C[C@@H]2CCC[C@@H]21` [Ramipril] + CCCCNC(=O)OCC#CI [3-iodo-2-propynyl butylcarbamate (IPBC)], the growth yield (40 h) was determined as 95 ± 3.2% and the growth yield (72 h) was determined as 96 ± 3.9%.

As to `CC1(C)O[C@@H]2C[C@H]3[C@@H]4CCC5=CC(=O)C=C[C@]5(C)[C@H]4[C@@H](O)C[C@]3(C)[C@]2(C(=O)CO)O1` [Desonide] + CCCCNC(=O)OCC#CI [3-iodo-2-propynyl butylcarbamate (IPBC)], the growth yield is, setting by setting: (40 h) 107 ± 5.9%; (72 h) 103 ± 3.9%.

As to `C[C@@H]1CC[C@H]2[C@@H](C)C(=O)O[C@@H]3O[C@@]4(C)CC[C@@H]1[C@]32OO4` [Artemisinin] + CCCCNC(=O)OCC#CI [3-iodo-2-propynyl butylcarbamate (IPBC)], the growth yield runs as follows: (40 h) 32.4 ± 1.3%; (72 h) 76.3 ± 1.1%.
